Laboratory results as given in the supplement of paper PMC9135407.
Structures can show the parent of a compound that is named as a salt.

Test system: primary human hepatic stellate cells (donor 1)
Assay: ACTA2 mRNA fold change vs DMSO (normalised to PSMB2); higher = more ACTA2 expression
Conditions: 48 h
Procedure: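 Secondary qRT-PCR screen in primary human HSCs (donor 1), 384-well plates, with compounds dispensed in quadruplicate and incubated for 48 h. Cells-to-CT lysates were used for multiplexed TaqMan qPCR of ACTA2 or COL1A1 with PSMB2 as reference. Fold changes versus DMSO come from a linear model (Ct_gene ~ Ct_PSMB2 + plate + chemical). A hit is defined as COL1A1 and ACTA2 FC <0.5 (FDR <0.05) with PSMB2 between 0.2 and 2.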

Row | SMILES | ACTA2 mRNA fold change
1 | COc1ccccc1OCCNCC(O)COc1cccc2[nH]c3ccccc3c12 (stereo not given) [Carvedilol] (33.3333 µM) | 0.0773
2 | c1cc(OCCN2CCCCC2)cc(-c2n[nH]c3ccc(-c4nnc[nH]4)cc23)c1 (33.3333 µM) | 0.0437
3 | Cc1ccc(NC(=O)C(C)C)cc1C1CCN(Cc2ccc(Oc3ccc(F)c(F)c3)cc2)CC1 (33.3333 µM) | 0.0197
4 | CCC/C=C\C=C/C(=O)N[C@@H](CC(N)=O)C(=O)NC(CC(N)=O)C(=O)N[C@@H](C(=O)N[C@H](CCCN)C(=O)N[C@@H](C(=O)N[C@@H](C(=O)N[C@@H](C(=O)N[C@H](C(=O)N[C@@H](Cc1ccccc1)C(=O)N[C@H](CCCN)C(=O)NC(C(=O)N[C@H](C(=O)NC(C(=O)NCC(=O)N[C@@H](CC(C)C)C(=O)N[C@H](C)C(=O)NC(C(=O)O)C1CCC(O)C(Cl)C1)C1CCC(O)CC1)[C@H](C)O)C1CCC(O)CC1)[C@H](C)O)C1CCC(O)CC1)C1CCC(O)CC1)[C@H](C)O)C1CCC(O)CC1 (stereo not given in full) (33.3333 µM) | 0.502
5 | CN1CCC(Nc2ncc3ncnc(Nc4ccc(F)c(Cl)c4)c3n2)CC1 [BIBX 1382 dihydrochloride] (33.3333 µM) | 0.00877
6 | CS(=O)(=O)CCNCc1ccc(-c2ccc3ncnc(Nc4ccc(OCc5cccc(F)c5)c(Cl)c4)c3c2)o1 (6.66667 µM) | 1.05
7 | CCCSc1ccc2[nH]c(NC(=O)OC)nc2c1 [Albendazole] (33.3333 µM) | 0.173
8 | COC(=O)N[C@H](C(=O)N1CCC[C@H]1c1ncc(-c2ccc(-c3ccc(-c4cnc([C@@H]5CCCN5C(=O)[C@@H](NC(=O)OC)C(C)C)[nH]4)cc3)cc2)[nH]1)C(C)C (33.3333 µM) | 0.0331
9 | CC[C@@H]1C(=O)N(C)c2cnc(Nc3ccc(C(=O)NC4CCN(C)CC4)cc3OC)nc2N1C1CCCC1 (33.3333 µM) | 0.158
10 | CC#CCOC(=O)c1c(C)nc2sc3c(c2c1N)CCC(O)C3 (stereo not given) (33.3333 µM) | 0.806
11 | Cc1ccc(S(=O)(=O)/C=C/C#N)cc1 (33.3333 µM) | 0.24
12 | CC(C)c1cc(-c2n[nH]c(=O)n2-c2ccc3c(ccn3C)c2)c(O)cc1O [Ganetespib (STA-9090)] (33.3333 µM) | 0.605
13 | CN1CCC(=C2c3ccccc3C=Cc3ccccc32)CC1 [Cyproheptadine] (33.3333 µM) | 0.172
14 | Cn1cc(C2=C(c3ccc(Cl)cc3Cl)C(=O)NC2=O)c2ccccc21 (33.3333 µM) | 0.332
15 | CNCc1ccc(-c2[nH]c3cc(F)cc4c3c2CCNC4=O)cc1 (33.3333 µM) | 0.864
16 | C[C@]12CC[C@H](O)CC1=CC[C@@H]1[C@@H]2CC[C@]2(C)C(n3cnc4ccccc43)=CC[C@@H]12 [Galeterone] (33.3333 µM) | 0.0205
17 | Cc1ccc(NC(=O)c2ccc(CN3CCN(C)CC3)cc2)cc1Nc1nc(-c2cccnc2)cs1 [Masitinib (AB1010, Masivet)] (6.66667 µM) | 0.706
18 | NC[C@@H]1O[C@H](C23CC4CC(CC(C4)C2)C3)Cc2c1ccc(O)c2O (33.3333 µM) | 0.309
19 | O=C(c1ccc(/C=C/c2n[nH]c3ccccc23)cc1)N1CCNCC1 (33.3333 µM) | 0.0375
20 | O=C1NCN(c2ccccc2)C12CCN(CCCC(c1ccc(F)cc1)c1ccc(F)cc1)CC2 [Fluspirilene] (14.0333 µM) | 1.03

Row | SMILES | ACTA2 mRNA fold change
21 | CCOC(=O)C1=C(COCCN)NC(C)=C(C(=O)OC)C1c1ccccc1Cl (stereo not given) (33.3333 µM) | 0.084
22 | CC(/C=C/C(=O)NO)=C\[C@@H](C)C(=O)c1ccc(N(C)C)cc1 [Trichostatin A] (3.33333 µM) | 0.0381
23 | NC1(c2ccc(-c3nc4ccn5c(=O)[nH]nc5c4cc3-c3ccccc3)cc2)CCC1 (11.1 µM) | 0.33
24 | O=C1Nc2ccccc2/C1=C1/Nc2ccccc2C1=O [Indirubin] (63.5333 µM) | 1.06
25 | CCCCCCCCCCCCC/C=C/[C@@H](O)[C@H](CO)N(C)C [N,N-Dimethylsphingosine] (3.33333 µM) | 0.651
26 | O=C(Nc1ncc(SCCN2CCCC2)s1)[C@]1(c2ccc(S(=O)(=O)C3CC3)cc2)C[C@H]1C1CCCCC1 (11.1 µM) | 0.00928
27 | CN1CCN(C2=Cc3ccccc3Oc3ccc(Cl)cc32)CC1 (33.3333 µM) | 0.196
28 | CCN(CC)CCCCNc1ncc2cc(-c3c(Cl)cccc3Cl)c(NC(=O)NC(C)(C)C)nc2n1 (33.3333 µM) | 0.196
29 | Cc1[nH]c(/C=C2\C(=O)Nc3ccc(S(=O)(=O)N(C)c4cccc(Cl)c4)cc32)c(C)c1C(=O)N1CCN(C)CC1 (33.3333 µM) | 0.425
30 | CN1CCCN(C(c2ccccc2)c2ccc(Cl)cc2)CC1 (stereo not given) [Homochlorcyclizine dihydrochloride] (33.3333 µM) | 0.0102
31 | CSc1ccc2c(c1)C(N1CCN(C)CC1)Cc1ccccc1S2 (stereo not given) [Methiothepin maleate] (33.3333 µM) | 0.00993
32 | C[C@H]1O[C@@H](O[C@H]2[C@@H](O)C[C@H](O[C@H]3[C@@H](O)C[C@H](O[C@H]4CC[C@@]5(C)[C@H](CC[C@@H]6[C@@H]5C[C@@H](O)[C@]5(C)[C@@H](C7=CC(=O)OC7)CC[C@]65O)C4)O[C@@H]3C)O[C@@H]2C)C[C@H](O)[C@@H]1O [Digoxin] (33.3333 µM) | 0.0126
33 | COc1cc2nc(N3CCCN(C)CC3)nc(NC3CCN(Cc4ccccc4)CC3)c2cc1OC (3.33333 µM) | 0.0176
34 | CC(C)c1ccc(C(=O)c2cccs2)c(SCCCCCCCCN(C)C)n1 (33.3333 µM) | 0.846
35 | CN1CCC(CNc2ccc3ncc(-c4cccc(OC(F)(F)F)c4)n3n2)CC1 (6.66667 µM) | 1.23
36 | Cc1nc(Nc2ncc(C(=O)Nc3c(C)cccc3Cl)s2)cc(N2CCN(CCO)CC2)n1 (33.3333 µM) | 0.192
37 | O=S(=O)(NCCNC/C=C/c1ccc(Br)cc1)c1cccc2cnccc12 [H-89, Dihydrochloride] (11.1 µM) | 1.09
38 | C#CC1(O)CC[C@H]2[C@@H]3CCC4=CC(=O)CC[C@@H]4[C@H]3CC[C@@]21CC (stereo not given in full) [Norgestrel] (21.3333 µM) | 0.714
39 | CC(C)(C)c1cc(NC(=O)Nc2ccc(-c3cn4c(n3)sc3cc(OCCN5CCOCC5)ccc34)cc2)no1 [Quizartinib  (AC220)] (11.1 µM) | 0.258
40 | Cc1ccc(-c2ccc3c(ccc4sc5c(c43)NC[C@@H](C)NC5=O)n2)cn1 (33.3333 µM) | 1.65
